# Test results as given in ChEMBL document CHEMBL1157539, “Thousands of chemical starting points for antimalarial lead identification” (Nature, 2010).
# Several values for one entry are separate records, joined by “and”; a condition that tells them apart may be missing. Equal values may be shown once.
# Experiments:
# Type in all cases: functional
# Plasmodium falciparum [1] = assay: GSK_TCMDC: Inhibition of Plasmodium falciparum 3D7 in whole red blood cells, using parasite LDH activity as an index of growth. Test compounds present at 2uM
# Plasmodium falciparum [2] = assay: GSK_TCMDC: Inhibition of Plasmodium falciparum Dd2 in whole red blood cells, using parasite LDH activity as an index of growth. Test compounds present at 2uM
# HepG2 = assay: GSK_TCMDC: Percent inhibition of human HepG2 cell line. Test compounds present at 10uM.
Compound,Inhibition (Plasmodium falciparum [1]),Inhibition (Plasmodium falciparum [2]),Inhibition (HepG2)
CC[C@H]1CN2CC[C@H]1C[C@H]2[C@H](O)c1cc(-c2ccccc2C(F)(F)F)nc2ccc(OC)cc12.Cl,98%,99%,0%
COCCNCc1cccc(-c2cccc(CN(C(=O)Nc3ccccc3)C3CCN(Cc4ccccc4)CC3)c2)c1.O=C(O)C(F)(F)F,100%,65%,28%
Cc1ccc(CC(C)NCC(O)c2cccc(Cl)c2)cc1F.Cl (configuration not stated),95%,88%,1%
NC(=O)CN1CC=C(c2c[nH]c3ccc(Br)cc23)CC1,83%,0%,30%
CC[C@H]1CN2CC[C@H]1C[C@H]2[C@H](O)c1cc(-c2ccc3ccccc3c2)nc2ccc(OC)cc12.Cl,99%,99%,49%
CC(Cc1ccc(OCc2ccc(CCN(C)C)cc2)cc1)NCCc1cccc(Cl)c1 (configuration not stated),100%,78%,42%
COC(=O)c1ccc(CC(C)NCC(O)c2cccc(C(F)(F)F)c2)cc1F.Cl (configuration not stated),82%,47%,1%
CC[C@H]1CN2CC[C@H]1C[C@H]2[C@H](O)c1cc(-c2cccc(F)c2)nc2ccc(OC)cc12.Cl,99%,97%,34%
CC(Cc1ccc(-c2nc3ccccc3[nH]2)cc1)NCC(O)c1cccc(C(F)(F)F)c1 (configuration not stated),97%,90%,33%
O=C(/C=C/c1ccc(Cl)c(Cl)c1)N1CCC(CN2CCC(c3c[nH]c4ccc(NS(=O)(=O)c5cccs5)cc34)CC2)CC1,100%,100%,17%
Cc1cc(CN2CCN(CCOC(c3ccccc3)c3ccccc3)CC2)ccc1O,97%,96%,9%
COC(=O)/C=C/c1ccc(CC(C)NCC(O)c2cccc(Br)c2)cc1 (configuration not stated),97%,93%,2%
Cn1c(C2CC3CCC(C2)N3CC2CCC(NC(=O)/C=C/c3ccc(Cl)c(Cl)c3)CC2)nc2ccccc21 (configuration not stated),100%,51%,50%
CCCCCC(C)C(C)c1cc(O)c2c(c1)OC(C)(C)c1cnccc1-2.Cl (configuration not stated),94%,74%,7%
O=C(/C=C/c1ccc(Cl)c(Cl)c1)NC1CCC(CN2CCC(c3c[nH]c4cc(O)ccc34)CC2)CC1 (configuration not stated),100%,98%,18%
CC[C@H]1CN2CC[C@H]1C[C@H]2C(O)c1cc(OC)nc2ccccc12 (some centres not stated),100%,98%,0%
CC(Cc1ccc(SCCSc2ccccc2)cc1)NCC(O)c1cccc(Cl)c1 (configuration not stated),98%,96%,4%
CC[C@H]1CN2CC[C@@H]1C[C@H]2[C@H](O)c1cc(N2CCOCC2)nc2ccc(OC)cc12,99%,99%,10%
CCCCCCc1cc(O)c2c3c(c(=O)oc2c1)CCN(C)C3,99%,66%,0%
CCCCCC(C)C(C)c1cc(O)c2c(c1)OC1(C(C)C)CC(O)C(C)C2C1 (configuration not stated),93%,87%,1%
O=C(NC1CCC(CN2CCC(c3c[nH]c4ccccc34)CC2)CC1)C1(O)c2ccccc2-c2ccccc21 (configuration not stated),85%,46%,22%
CC[C@H]1CN2CC[C@@H]1C[C@H]2[C@H](O)c1cc(N2CCC(C)CC2)nc2ccc(OC)cc12,99%,98%,16%
CC[C@H]1CN2CC[C@H]1C[C@H]2[C@H](O)c1cc(-c2ccc(F)cc2C)nc2ccc(OC)cc12.Cl,99%,100%,0%
Cc1[nH]c2ccccc2c1C1=CCN(CCCCCNC(=O)/C=C/c2ccc(Cl)c(Cl)c2)CC1,97%,89%,28%
Cc1c(C)c2c(c(C)c1O)CC[C@](C)(C(=O)NC1CCC(CN3CCC(c4c[nH]c5ccccc45)CC3)CC1)O2 (some centres not stated),96% and 85%,98% and 48%,24% and 27%
O=C(/C=C/c1c(Cl)cccc1Cl)NC1CCC(CN2C3CCC2CC(c2c[nH]c4ccccc24)C3)CC1 (configuration not stated),95%,18%,40%
O=C(/C=C/c1ccc(Cl)c(Cl)c1)N1CCC(CN2CCC(c3c(-c4ccccc4)[nH]c4ccccc34)CC2)CC1,100%,99%,43%
C/C=C1/CN2CC[C@H]1C[C@H]2[C@H](O)c1ccnc2ccc(O)cc12,99%,11%,0%
COC(=O)/C=C/C(=O)N[C@@H]1CC[C@@]2(O)[C@H]3Cc4ccc(O)c5c4[C@@]2(CCN3CC2CC2)[C@H]1O5.Cl,95%,66%,9%
